In PubChem BioAssay AID463173 (ICCB-Longwood Screening Facility, Harvard Medical School, 2010):
Out of some 52,000 compounds screened, about 4,300 (8.3%) were called active. The entries come from a sample that favours actives as a whole. Values without a mark were called inactive. Cut-off read from the data, not from the text of the source: active = survival mostly below about 52% (no sharp cut-off); inactive = mostly above about 56%.

test system: DeltatarO mutant; test: S. aureus survival, RN4220 and DeltatarO strains – OD600, teichoic acid synthesis inhibitors, primary screen (AID 463173); conditions: S. aureus RN4220 wild type/DeltatarO growth, OD600, 18 h, hits give low values, screened at 18.75 µg/mL (by protocol)

Structure (SMILES)	survival
CCSc1nc2c([nH]c3ccccc32)c(=O)n1-c1ccc(OC)cc1	46% (active)
Cc1ccc(OCCSc2nc3ccccc3n2CCC(=O)O)cc1C	47% (active)
CCOC(=O)c1c(-c2ccc(OC)cc2)oc2ccc(OCc3ccccc3C)cc12	51%
Cc1ccc(Sc2c(C(=O)NCc3ccccc3C)[nH]c3ccccc23)cc1	77%
Cc1ccc(-c2noc(-c3nnn(CC(=O)Nc4cc(Cl)ccc4C)c3N)n2)cc1	80%
O=C(Cn1nc2c(cc1=O)CCCC2)Nc1ccc(F)cc1F	118%
COC(=O)c1ccc(-n2c(/C=C\c3cccc(Br)c3)nc3ccccc3c2=O)cc1	70%
CCOc1cccc(CNc2ccc(O)cc2)c1OCc1ccccc1Cl	68%
COc1ccccc1N1CCN(C(=O)COc2ccccc2C#N)CC1	81%
O=C(COc1ccccc1)Nc1ccc(S(=O)(=O)N(Cc2ccccc2)c2ccccc2)cc1	61%
CCc1ccc(S(=O)(=O)NCc2cccn2Cc2cccc(C)c2)cc1	79%
COc1ccc(-c2cc(C(F)(F)F)nc(SCC(=O)NC(C)c3ccccc3)n2)cc1 (centres undefined)	60%
COc1ccccc1N1CCN(C(=O)C(CCSC)NS(=O)(=O)c2ccc3c(c2)oc(=O)n3C)CC1 (centres undefined)	87%
CCCCn1c(SCC(=O)NCc2ccc(C)cc2)nc2c(sc3ccccc32)c1=O	89%
CCCCN(C)CC(O)Cn1cc(/C=C/C(=O)c2ccc(Br)cc2)c2ccccc21 (centres undefined)	0% (active)
COc1cccc(NC(=O)C2CCCN2S(=O)(=O)c2ccc3c(c2)n(C)c(=O)c(=O)n3C)c1 (centres undefined)	87%
O=C(Nc1c(Cl)cccc1Cl)c1cccc2c1C(=O)N(C1CCCCC1)C2	78%
COc1ccccc1-c1nnc(C2CCN(C(=O)c3cccc(Cl)c3)CC2)o1	88%
CC1=C(c2ccc(C(C)C)cc2)S(=O)(=O)N=C1N1CCN(c2ccc(F)cc2)CC1	74%
COC(=O)c1cnc(N2CCN(c3ccc(OC)cc3)CC2)c2ccccc12	62%

Structure (SMILES)	survival
COc1ccc(-c2ccc(CNCCCSc3nnnn3C)o2)cc1Cl	79%
Cc1cc(C)c2c(CC(=O)N(Cc3ccc(N(C)C)cc3)Cc3ccco3)coc2c1	42% (active)
CCCCNc1ccc(-c2nc(-c3ccccn3)no2)cc1[N+](=O)[O-]	46% (active)
COc1ccc(C2C=C(c3ccccc3)Nc3nc(NC(=O)/C=C/c4ccccc4)nn32)cc1 (centres undefined)	59%
COc1cc(NC(=O)C2CCN(S(=O)(=O)c3ccc4c(c3)oc(=O)n4C)CC2)cc(OC)c1	102%
COC(=O)c1ccc(NC(=O)CSc2nc(C)cc(C)c2C(=O)Nc2ccccc2)cc1	44%
CC(C)c1ccc(NC2=NCC(=O)N2Cc2ccccc2)cc1	87%
CCN(Cc1ccccc1)C(=O)Cn1c(=O)n(Cc2ccccc2)c(=O)c2c1c1cc(OC)ccc1n2C	59%
CC1Oc2ccccc2N(CC(=O)NCC2CCCO2)C1=O (centres undefined)	83%
Cc1ccc(CCNC(=O)c2cc3c(s2)-c2ccccc2OC3)cc1	82%
COc1ccc(-c2oc3ncn4nc(COc5ccccc5C)nc4c3c2-c2ccc(OC)cc2)cc1	79%
Cc1ccc(Cl)cc1-n1c(=O)cc(N2CCN(c3ccccc3)CC2)[nH]c1=O	92%
COc1ccc(OC)c(NC(=O)c2cc3c(n(-c4ccc(Cl)cc4)c2=O)CC(C)(C)CC3=O)c1	69%
Cc1ccc(NC(=O)Cn2c(=O)c(C(F)(F)F)nc3ccccc32)cc1C	60%
COc1cc(Cl)c(C)cc1NC(=O)CSc1cc(=O)n(C)c2cc(Cl)ccc12	63%
Cc1ccc(-n2ncc(C(=O)NCc3cccs3)c2C2CCN(C(=O)OC(C)(C)C)CC2)cc1C	91%
CCC(C)NC(=O)C1CCN(C(=O)c2cc3sccc3n2Cc2ccc(Cl)cc2)CC1 (centres undefined)	45% (active)
CCOc1ccc(NC(=O)CSc2ncc3c(n2)-c2ccc(Cl)cc2N(Cc2ccccc2)S3(=O)=O)cc1	99%
CC(=O)c1ccc(NC(=O)c2cc(S(=O)(=O)N3CCOCC3)ccc2C)cc1	49% (active)
Cc1ccc(NC(=O)CCn2nc(C)c3c(C)n(-c4ccccc4)nc3c2=O)cc1Cl	117%

Structure (SMILES)	survival
Cc1ccc(C)c(N(C)C(=O)Cc2c(C(=O)O)[nH]c3ccc(Cl)cc23)c1	40% (active)
Cc1ccc(NC(=O)Cn2cc(C(=O)C3CC3)c3ccccc32)c(C)c1	90%
COc1cc(C)ccc1OCCSc1nc2ccc(NC(=O)c3cccs3)cc2s1	72%
CCc1cccc(C)c1Nc1c(-c2ccc(F)cc2)nc2sccn12	35%
Cc1ccc(S(=O)(=O)N2CCCc3cc(NC(=O)c4c(F)cccc4F)ccc32)cc1	73%
CC(C)COc1ccc(C(=O)Nc2cc(-c3ccccc3)no2)cc1	85%
C=C(C)Cn1c(SCC(=O)Nc2cccc(Cl)c2)nc2sc3c(c2c1=O)CCCC3	126%
CCOc1ccc(N(CC)C(=O)c2nn(-c3ccc(OC)cc3)c(=O)c3c2c2ccccc2n3C)cc1	82%
COc1ccc(OC)c(NC(=O)/C=C/c2ccc(C)o2)c1	40% (active)
COc1ccc(C(=O)NCC(c2cccnc2)N2CCc3ccccc32)cc1 (centres undefined)	46% (active)
Cc1ccc(Cn2c(C(=O)O)c(CNCc3ccc(OC(C)C)cc3)c3ccc(C)cc32)cc1	11% (active)
N#CC(C#N)=C1c2ccccc2-c2nc(C#N)c(C#N)nc21	4% (active)
Cc1ccc2nc(NC(=O)CSc3nccn3Cc3ccc(F)cc3)sc2c1	99%
Cc1ccccc1C(=O)Nc1cccc(OCc2cc(=O)n3cccc(C)c3n2)c1	77%
CCOc1cc(C2c3c(oc4cc(C)cc(C)c4c3=O)C(=O)N2CCO)ccc1O (centres undefined)	68%
COc1ccc(-c2cc(C(F)(F)F)nc(SCC(=O)NCCc3ccccc3)n2)cc1	121%
CCn1c2ccccc2c2cc(NC(=O)COC)ccc21	43% (active)
O=S(=O)(c1ccccc1)n1nc(-c2ccco2)nc1NCc1ccccc1	71%
CCOC(=O)c1ccc(NC(=O)c2csnn2)cc1	104%
